FEN1 inh – human FEN1 inhibition | Recombinant FEN1 flap cleavage, fluorescence, 15 min | AID 588795 | P39748 | Potency, µM (titrated, usually from 114 µM), most hits filed as inhibitors | hit rate 0.35% among 390,000; further: nearly all actives have a fitted effect of over 65% in size
Target sequence (P39748 whole entry, looked up): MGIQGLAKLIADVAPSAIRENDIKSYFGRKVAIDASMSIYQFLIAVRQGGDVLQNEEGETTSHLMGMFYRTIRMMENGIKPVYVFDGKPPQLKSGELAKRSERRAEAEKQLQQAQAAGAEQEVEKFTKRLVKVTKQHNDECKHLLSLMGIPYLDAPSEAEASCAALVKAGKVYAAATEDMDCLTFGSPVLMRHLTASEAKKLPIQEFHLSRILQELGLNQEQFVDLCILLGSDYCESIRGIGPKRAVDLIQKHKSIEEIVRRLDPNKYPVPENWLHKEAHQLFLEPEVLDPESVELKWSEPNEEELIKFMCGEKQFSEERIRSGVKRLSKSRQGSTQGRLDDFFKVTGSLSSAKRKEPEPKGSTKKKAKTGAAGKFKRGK
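Potency values derive from four-parameter Hill fits of normalized qHTS data. The reaction used 10 nM FEN1 preincubated 15 min at room temperature with compound, then 50 nM DNA substrate, read at 0 and 15 min.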
Pol beta inh – DNA polymerase beta (human) inhibition; AID 485314; Pol beta primer extension/strand displacement, fluorescence kinetic; Potency, µM (highest dose often 114 µM), actives largely listed as inhibitors; hit rate 1.3% among 340,000
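Pol beta (10 nM) was preincubated with compound for 15 min at room temperature. The reaction was then started with 50 nM substrate and read immediately and after a further 10 min at room temperature.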
POLI inh – inhibitors of human DNA polymerase iota | Potency, µM (doses to about 115 µM), hits mostly inhibitors | hit rate 1% among 390,000 | AID 588590 | Pol iota fluorescent replication assay, 10 min | Q9UNA4
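Pol iota at 10 nM preincubated 15 min with compounds at room temperature; reaction started with fluorescent substrate, 50 nM final. Fluorescence read kinetically at 0 and 10 min; buffer-only wells as negative control.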
Pol eta inh-1 – DNA polymerase eta (human) inhibition; AID 588591; Q9Y253; Potency, µM (highest dose often 114 µM), usual class: inhibitors; recombinant Pol eta, fluorescent DNA replication assay; hit rate 1.2% among 390,000
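Pol eta at 10 nM preincubated with compounds 15 min at room temperature; reaction started with fluorescent substrate (50 nM final) and read kinetically at 0 and 10 min.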
Pol kappa inh-1 – DNA polymerase kappa (human) inhibition | purified Pol kappa, fluorescent DNA synthesis assay, 10 min | Potency, µM (highest dose often 107 µM), usual class: inhibitors | hit rate 0.53% among 400,000
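10 nM Pol kappa preincubated 15 min at room temperature with compounds, then reaction started with substrate at 50 nM final. Fluorescence read kinetically at 0 and 10 min; buffer-only wells served as negative control.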
TDP1 block – inhibitors of human tyrosyl-DNA phosphodiesterase TDP1 | Q9NUW8 | recombinant TDP1, AlphaScreen DNA substrate cleavage | Potency, µM (series often up to 130 µM), actives largely listed as inhibitors | hit rate 0.28% among 350,000; further: nearly all actives have a fitted effect of over 40% in size
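Here, a 5' biotin and 3' phosphotyrosine-FITC DNA oligonucleotide reports Tdp1 activity: intact substrate bridges AlphaScreen beads, while cleavage leaves a 3' phosphate and drops signal. All incubations at room temperature.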
TbPGK inh – TbPGK inhibition, hit validation; AID 686980; TbPGK coupled GAPDH assay, Kinase-Glo luminescence; hit rate 79% among 500; shares compounds with Pol kappa inh-1; Potency, µM (highest dose often 57.5 µM), usual class: inhibitors; further: nearly all actives have a fitted effect of over 65% in size
POLI cherry-pick – Human Pol iota inhibitor confirmatory assay; shares compounds with Pol kappa inh-1; Pol iota primer extension, TAMRA/BHQ fluorescence; Potency, µM, usual class: inhibitors; hit rate 77% among 1,500; AID 720496
GALK confirm – confirmation of human galactokinase (GALK) inhibitors; shares compounds with Pol eta inh-1; purified GALK, Kinase-Glo ATP depletion luminescence; Potency, µM (highest dose often 115 µM), hits mostly inhibitors; hit rate 70% among 150
GALK redox cs – redox cycling activity in phenol red-HRP assay | shares compounds with Pol eta inh-1 | Phenol red-HRP H2O2 redox cycling, absorbance 600 nm | Potency, µM (top dose mostly 115 µM), actives largely listed as inhibitors | hit rate 40% among 150
HEK293 viability – HEK-293 cytotoxicity, GALK inhibitor secondary; shares compounds with Pol eta inh-1; HEK-293 viability, ATP luminescence (CellTiter-Glo), 24/48 h; Potency, µM (top dose mostly 46.1 µM), usual class: inhibitors; hit rate 10% among 170; AID 2547
Pol kappa inh-2 – Pol kappa (human) inhibition, cherry-pick confirmation; Potency, µM, actives largely listed as inhibitors; purified Pol-kappa, fluorescent strand-displacement substrate; shares compounds with Pol eta inh-1; AID 720501; hit rate 76% among 920
Pol eta inh-2 – confirmation of human DNA polymerase eta inhibitors; Potency, µM, usual class: inhibitors; shares compounds with Pol eta inh-1; hit rate 64% among 2,600; Pol eta primer extension, TAMRA/BHQ fluorescence, 10 min
Numbers stand for hits; – = inactive; ? = inconclusive; · = not tested or not shown; ! = not active in a repeat; [ ] = dose if it differs, or a comment. Hits are enriched below; roughly 2.4% of the tested compounds scored in any of these assays. The call rests on the fitted dose curve; in most records, active means well fitted curve in the direction sought with a large enough effect; inconclusive means small, poorly fitted or top-dose-only effect, or another doubt; inactive means no such curve, though single readings can be large; an effect the other way counts as inactive or inconclusive.

SMILES	FEN1 inh	Pol beta inh	POLI inh	Pol eta inh-1	Pol kappa inh-1	TDP1 block	POLI cherry-pick	Pol eta inh-2	others
CC1CCCC(NC(=O)COC(=O)c2ccccc2[N+](=O)[O-])C1C (stereo not given)	–	–	–	–	–	–	·	·
COc1ccc2nc3cc(Cl)ccc3c(Nc3ccc(O)c(CN4CCN(C)CC4)c3)c2c1	22µM	·	?	?	79µM	·	?	·
N#C/C(=C/c1cccn1-c1cccc(C(=O)O)c1)c1ccc(Cl)cc1	–	8.9µM	20µM	50µM	?	·	75	?	Pol kappa inh-2=75
O=C(COc1ccc(Cl)cc1Cl)Nc1ccccn1	–	–	–	–	–	–	·	·	TbPGK inh=18µM
CC(=C\C(=O)O)/C(=C/c1ccco1)C(=O)O	–	?	?	?	?	?	·	·
Cc1ccc(CNC(=O)c2nnn(CC(=O)Nc3cccc(C)c3C)c2N)cc1	–	?	–	?	–	–	27	·
O=C(Nc1ccccc1F)c1cc(-c2ccco2)nc2ccccc12	–	·	?	79µM	–	·	?	85
O=C(Nc1ccc(S(=O)(=O)Nc2nccs2)cc1)c1nn(-c2ccc(F)cc2)ccc1=O	?	?	35µM	20µM	89µM	·	67	43
COc1cc(NC(=O)c2noc3c2CCC3)c(OC)cc1Cl	?	10µM	?	18µM	32µM	–	38	38
Cn1ccsc1=NC(=O)c1ccc([N+](=O)[O-])o1	–	–	25µM	40µM	?	–	34	43
C[C@]12CCC3c4ccc(O)cc4CCC3C1CCC2OC(=O)CCC1CCCC1 (stereo not given in full)	·	·	·	·	?	–	·	·
CCOc1ccc(NC(=O)c2ccc3[nH]c(C)cc(=O)c3c2)cc1	–	–	–	–	–	–	·	·
C=CCNC(=O)COC(=O)c1c2c(nc3ccccc13)CCC2	–	22µM	22µM	35µM	89µM	·	?	54
CCN(CCC#N)c1ccc(/C=C/c2ccnc3ccccc23)cc1	?	·	–	·	–	·	·	·
O=C(COC(=O)c1cncc(Br)c1)NCc1ccco1	–	22µM	?	10µM	79µM	7.1µM	24	?	Pol kappa inh-2=24
O=C(COC(=O)Cc1cccc(C(F)(F)F)c1)NCc1ccco1	–	·	?	5µM	45µM	·	60	30	Pol kappa inh-2=24
CC1(C)CC(=O)C2=C(C1)NC(Nc1nc3ccccc3o1)=NC2c1ccccc1Cl (stereo not given)	–	·	–	·	–	–	·	·	HEK293 viability=–
COc1cccc(CNCCSc2nnnn2C)c1OCc1ccc(Cl)cc1Cl	–	–	–	–	–	–	·	·	TbPGK inh=–
COc1ccc(C(=O)N(Cc2ccc(N(C)C)cc2)Cc2ccco2)cc1Cl	–	–	–	·	–	–	·	·
Cc1cc(N/N=C/c2ccc(O)cc2)nc(NS(=O)(=O)c2ccccc2)n1	–	18µM	?	20µM	?	16µM	·	?	TbPGK inh=5.2µM
COc1cc(/C=C(\C#N)c2nc3ccccc3s2)cc([N+](=O)[O-])c1O	?	40µM	?	?	89µM	–	75	76
O=C(c1cccc(F)c1)N1CCC2(CCCN(c3ncccn3)C2)CC1	·	·	·	·	–	·	·	·
Cc1ccnc(SCC(=O)Nc2sc3c(c2C#N)CCCC3)n1	–	–	–	–	–	–	·	·
O=C1CCCC(O)=C1C(C#Cc1ccccc1)C1=C(O)CCCC1=O	–	?	–	–	–	–	·	·
O=C(N/N=C/c1cn(Cc2ccccc2)c2ccccc12)c1cc(O)cc(O)c1	–	32µM	?	45µM	?	–	34	30	Pol kappa inh-2=19
SMILES	FEN1 inh	Pol beta inh	POLI inh	Pol eta inh-1	Pol kappa inh-1	TDP1 block	POLI cherry-pick	Pol eta inh-2	others
CC(=O)N=c1sc2ccccc2n1C	–	–	–	–	–	–	·	·
Cc1ccnc2c(Cl)ccc(Cl)c12	–	·	–	·	–	·	·	·
O=C1C(SCCO)=C(SCCO)C(=O)c2ccccc21	?	–	1.1µM!	16µM	?	–	24	24	GALK confirm=19µM;GALK redox cs=11µM;HEK293 viability=?
CC(=O)N(c1ccc(Cl)cc1)c1cn(C(C)=O)c2ccccc12	–	–	–	–	–	–	·	·
Cc1cccc(NC(=O)c2cc3c(=O)n4ccccc4nc3s2)c1	?	7.1µM	?	45µM	–	79µM	67	·
COc1ccc(-n2ccnc(NCc3cccs3)c2=O)cc1OC	–	–	–	–	–	–	·	·
O=C1C[C@@H](O)[C@@H](O)[C@H]2[C@@H]3C(=O)N(C[C@@H]4CCCO4)C(=O)[C@@H]3CC[C@H]12	·	·	·	·	·	–[21 µM]	·	·
COC1=CC(=O)c2c(ccc3ncnc(N)c23)C1=O	?	·	4µM	4.5µM	–	·	4.2	8.5
CC(=C\C(=O)O)/C(=C/c1ccc(C)o1)C(=O)O	–	20µM	?	7.9µM	?	·	34	21
C=C(C)C(=O)Nc1cccc(C2=NOC3(C2)C[C@@H](C(N)=O)N(C(=O)/C=C/C=C/C)C3)c1 (stereo not given in full)	?	2.51µM	22.4µM	3.16µM	28.2µM	35.5µM	?	16.9	TbPGK inh=0.73µM
COc1cccc(CN(C(=O)/C=C/c2ccco2)C2CCS(=O)(=O)C2)c1 (stereo not given)	–	?	45µM	?	89µM	–	?	?

Screening data (PubChem BioAssay)
